From PubChem BioAssay (NCI)
About 83,000 compounds went through this panel and 20% of them were active in at least one assay; those are over-represented in the sample as a whole.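 Assay: single dose, 48 h. Readout: percent growth (0 = no net growth; negative = cell death). Active: <10.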 Unmarked numbers belong to inactive results. Active and inactive are the calls of the source.

System: SNB-75 CNS
Test: NCI-60 one-dose screen, 48 h (100 = growth as untreated, 0 = no growth, -100 = all killed)
Settings: 10 µM unless noted

Compared with `O=C1CC23OC(C(O)c4ccccc4N12)C1C(c2ccccc2)=NOC13` (centres undefined), `N#Cc1nc(-c2ccccc2)oc1S(=O)(=O)NCC(c1ccc(Cl)cc1)N1CCCCC1` (centres undefined) is higher in growth: 33.4% for the first, 94% for the second.

`COc1ccc(-n2cc(COc3ccc4c5ccnc(C)c5n(CC(C)C)c4c3)nn2)cc1` gave a growth of 61.8%.

For `C#C[C@@]1(O)[C@@H](CO)O[C@@H](n2cc(Cl)c3c(N)ncnc32)[C@@H]1O`, the growth was -42.4% (active).

System: SNB-19 CNS
Test: as above
Settings: 10 µM unless noted

Going from `C=C1C(=O)O[C@H]2[C@H]1CC/C(COC(=O)c1cn(C)c3ccccc13)=C\CC[C@@]1(C)O[C@@H]21` to `COc1ccccc1N1CCN(CCCOc2ccc(C(=O)/C=C3/C(=O)Nc4ccccc43)cc2)CC1`, the growth rises from 25.6% to 84.6%.

First: CCOCCc1c(O)nc(SC)[nH]c1=O
Second: Cc1ccc(-c2nc(C#N)c(S(=O)(=O)N(C)CCO)o2)cc1
The growth of the first is higher: 95.9% for the first, 86.5% for the second.

Compared with `O=C(CCl)N1CCCc2ccccc21`, `Cc1ccccc1NC(=O)c1sc2nc(C)c(C(C)O)cc2c1N` (centres undefined) is lower in growth: 100% for the first, 32.5% for the second.

First: COc1ccc(C(=O)c2cc(F)c(F)c(OC)c2F)cc1OC(=O)CCl
Second: COc1ccc(NC(=O)c2sc3nc(C)c(C(C)=O)cc3c2N)cc1
The growth of the first is lower: 39.1% for the first, 96.1% for the second.

`OCCNc1nc(NCCO)nc(Nc2ccc(C3=NN(c4cc(Cl)cc(Cl)c4)C(c4ccc(Cl)cc4)C3)cc2)n1` (centres undefined) was tested, and the growth was 15.8%.

In the case of `C#C[C@@]1(O)[C@@H](CO)O[C@@H](n2cc(Br)c3c(N)ncnc32)[C@@H]1O`, the growth is reported as 2.58% (active).
